# High-throughput results (PubChem)
# Shiga inhibitor: A qHTS for Small Molecule Inhibitors of Shiga Toxin | Vero cells, Shiga toxin protein synthesis inhibition reporter | inhibition, % at 38.7 µM | hit rate 9.2% among 290,000 | AID 2315, 2010; in the data active = inhibition mostly above about 28%, no sharp cut-off; inactive = mostly below about 43%; also: 0% is about no effect
# CHX counter: Cycloheximide Counterscreen for Small Molecule Inhibitors of Shiga Toxin. cell reporter, cycloheximide protein synthesis inhibition counterscreen. hit rate 12% among 300,000. max response, %; in the data active = max response mostly above about 13%, no sharp cut-off; inactive = mostly below about 14%; also: read at 38.3 µM for the half of the compounds with a filed dose; 0% is about no effect
# Pf growth 96h: Primary qHTS for delayed death inhibitors of the malarial parasite plastid, 96 hour incubation; P. falciparum luciferase reporter growth, 96 h; hit rate 6.9% among 320,000; Potency, µM (doses to about 28.7 µM), inactives show top-dose activity change, negative = inhibition, actives largely listed as inhibitors; also: potency is read from the fitted curve at half-maximal effect; % is scaled to controls: 0 for no effect and ±100 for the full control effect
#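 96 h incubation, 37 C, 5% CO2, of luciferase-reporter P. falciparum-infected RBCs (2% hematocrit, 0.05% parasitemia final) with test compounds; endpoint luminescence.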
# Pf growth 48h: Primary qHTS for delayed death inhibitors of the malarial parasite plastid, 48 hour incubation; P. falciparum luciferase growth in erythrocytes, 48 h; Potency, µM (highest dose often 28.7 µM), for the others: at the top dose activity change, negative = inhibition, actives largely listed as inhibitors; hit rate 5.9% among 310,000; AID 504832, 2011; also: potency is read from the fitted curve at half-maximal effect; % is scaled to controls: 0 for no effect and ±100 for the full control effect
#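 Luminescence readout; reporter = integrated firefly luciferase in P. falciparum. RBC culture at 2% hematocrit, 0.1% parasitemia final, 37 C/5% CO2; decreased signal taken as growth inhibition.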
# An asterisk follows results filed as active; ? = inconclusive; . = no result shown; [ ] = remark or other dose. In the library only some 21% were active in any assay of this set; here they are far more common. Unless noted, calls follow the shape of the dose curve; as a rule, active = well fitted inhibition curve with a large enough effect; inconclusive = small, poorly fitted or top-dose-only effect, or another doubt; inactive = no such curve, though single readings can be large or run the other way.
SMILES,Shiga inhibitor,CHX counter,Pf growth 96h,Pf growth 48h
N#CC1(NC(=O)CSc2n[nH]c(-c3ccccc3)n2)CCCCC1,.,.,-5%,-18%
Nc1nc(SCC(=O)c2cc(F)ccc2F)n[nH]1,-1,3,2%,0%
CCOC(=O)c1cnc2c(OC)cccc2c1N1CCN(c2ccccn2)CC1,-8,-1,44%,13%
CCOC(=O)c1cnc2c(OC)cccc2c1N1CCN(c2ccccc2OC)CC1,-24,1,12%,7.4µM*
CN(C)c1ccc(/C=N/Nc2cccc(C(=O)O)c2)cc1,198.3*,68.2*,?,122.7%
Cc1cc2c(cc1C)N(C(=O)CSC1=NCCS1)C(C)(C)c1ssc(=S)c1-2,-10,1,2.6µM*,6.6µM*
CCCNC(=O)C1CCN(S(=O)(=O)c2cccc3nonc23)CC1,18,2,1%,7%
CN(C)c1ccc(C(C(=O)NC2CCCCC2)N(Cc2ccco2)C(=O)c2snc(C(N)=O)c2N)cc1 (configuration not stated),-4,5,-12%,?
CCOC(=O)c1cnc2c(OC)cccc2c1N1CC(C)CC(C)C1 (configuration not stated),-5,-2,?,0%
COc1ccc(-c2nc3ccc([N+](=O)[O-])cc3[nH]2)cc1,57.5*,60.1*,?,185.5%
Nc1nc(SCC(=O)c2ccc(F)cc2)n[nH]1,-1,12,14%,7%
CCOc1ccc(C(=O)NNC(=O)C2CC(=O)N(c3ccc(C)cc3)C2)cc1 (configuration not stated),.,.,10%,0%
N#Cc1c2n(c(=S)n(-c3ccccc3)c1=O)CCCCC2,-7,14*,15%,?
Cc1ccsc1/C=N/NC(=O)c1nnn(-c2nonc2N)c1-c1ccccc1,28,-5,36%,-1%
CN(Cc1ccccc1F)C(=O)c1sccc1-c1ccccc1,-22,-5,?,5%
Cc1ccc(-n2c(C)cc(C(=O)CSc3n[nH]c(N)n3)c2C)cc1,54,10.0*,3.3µM*,?
C/C(=N\N=C\c1ccccc1)c1nnn(-c2nonc2N)c1C,41,19*,63%,43%
Cc1cc(C(=O)CSc2n[nH]c(N)n2)c(C)n1-c1ccc(F)cc1,61*,40*,?,54%
CC(C)(C)NC(=O)CN(Cc1ccc2c(c1)OCO2)C(=O)CNC(=O)c1cccs1,-4,-1,-18%,-19%
Cc1ccsc1/C=N/NC(=O)c1nnn(-c2nonc2N)c1C,20,12*,?,24%
CSCC[C@H](NC(=O)[C@H](CC(C)C)NC(=O)CCNC(=O)[C@@H](NC(=O)[C@H](Cc1ccccc1)NC(=O)[C@H](CO)NC(=O)[C@@H](N)CC(=O)O)C(C)C)C(N)=O,0,-6,.,.
CCCCN(C(=O)c1ccc(Br)o1)C1CCS(=O)(=O)C1 (configuration not stated),.,.,18%,19%
O=C(OCc1cccc(C(F)(F)F)c1)c1cc(S(=O)(=O)N2CCOCC2)ccc1F,.,.,5%,-30%
Cc1ccc(-c2c(C(=O)N/N=C/C3CC=CCC3)nnn2-c2nonc2N)cc1 (configuration not stated),-5,-7,9.3µM*,?
N#Cc1c2n(c(=S)n(-c3ccc(F)cc3)c1=O)CCCCC2,-9,-8,?,?
SMILES,Shiga inhibitor,CHX counter,Pf growth 96h,Pf growth 48h
COc1ccccc1NS(=O)(=O)c1cccc(C(=O)NCC(c2ccco2)N(C)C)c1 (configuration not stated),.,.,-29%,?
CCOC(=O)c1cnc2c(OC)cccc2c1N1CCN(c2ccc(OC)cc2)CC1,12,-4,9%,12µM*
Cc1ccc(-c2c(C(=O)N/N=C/c3sccc3C)nnn2-c2nonc2N)cc1,-2,-7,0.93µM*,?
Cc1cc(C)c2c(c1)-c1c(ssc1=S)C(C)(C)N2C(=O)CSc1nncn1C,-26,-6,?,4.7µM*
Cc1c(C(=O)N/N=C/c2cccs2)nnn1-c1nonc1N,52*,6,-5%,22%
Cc1cc(C(=O)CSc2n[nH]c(N)n2)c(C)n1-c1cc(F)ccc1F,98*,29*,9%[5.75 µM],11%
Cc1cc(C(=O)CSc2n[nH]c(N)n2)c(C)n1C1CC1,12,-4,?,-1%
O=C(Nc1cccn2ncnc12)c1ccc(Cl)cc1Cl,-9,-1,51%,13%
C=CCn1c(C)cc(C(=O)CSc2n[nH]c(N)n2)c1C,98,28*,20%,.
COc1ccc(CCNC(=O)c2cc(C)oc2C)cc1,23,8,-4%,-8%
